ssDAF12 agonist: S. stercoralis DAF-12 nuclear receptor activators, primary screen, cell-based, luminescence, HEK293, GRIP1 co-expression, lit1-tk-luc; Nuclear hormone receptor DAF-12 (Strongyloides stercoralis); HEK293 ssDAF-12/GRIP1 lit1-tk-luc reporter; % of 3 µM dafachronic acid response; activation, % at 6.8 µM; 370,000 tested, 1% active; AID 652126, 2013;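 active = activation above the mean over all tested compounds plus 3 SD, cut at about 0.9% in these data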;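 also: 0% = DMSO-only wells and 100% = 3 µM delta7-dafachronic acid wells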
DAX1 inh-1: DAX1 (NR0B1) inhibitors, primary screen, cell-based, HEK293, Gal4-DAX1, luciferase luminescence. HEK293 Gal4-DAX1 luciferase reporter. inhibition, % at 6.75 µM. 340,000 tested, 0.99% active. AID 504766, 2011;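 active = inhibition above the mean over all tested compounds plus 3 SD, cut at about 4.2% in these data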;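 also: 0% = DAX1-transfected cells with DMSO and 100% = empty-vector control cells with DMSO; inhibition shows as a rise in luminescence from relieved DAX1 repression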
Target sequence (P51843 207-470 limits assumed): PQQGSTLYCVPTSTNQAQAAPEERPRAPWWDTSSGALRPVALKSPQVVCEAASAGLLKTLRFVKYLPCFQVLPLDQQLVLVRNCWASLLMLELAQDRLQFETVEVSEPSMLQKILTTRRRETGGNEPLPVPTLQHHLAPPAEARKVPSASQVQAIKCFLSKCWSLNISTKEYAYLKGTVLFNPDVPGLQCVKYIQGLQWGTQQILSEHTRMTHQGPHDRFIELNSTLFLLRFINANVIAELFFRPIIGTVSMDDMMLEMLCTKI
DAX1 inh-2: DAX1 (NR0B1) inhibitors on StAR promoter, primary screen, cell-based, luminescence, SF-1 (NR5A1), full-length DAX-1; HEK293T StAR-luciferase reporter, SF-1/DAX-1 repression relief; inhibition, % at 6.8 µM; 370,000 tested, 1.1% active;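 active = inhibition above the mean over all tested compounds plus 3 SD, cut at about 3.6% in these data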;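 also: 0% = DAX-1 cells with DMSO and 100% = cells lacking DAX-1 with DMSO; higher inhibition means more luminescence from relief of DAX-1 repression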
hcDAF-12 act: H. contortus DAF-12 nuclear receptor activators, primary screen, cell-based, luminescence, HEK293, lit1-tk-luc reporter; HEK293 hcDAF-12 lit1-tk-luc reporter; 0% DMSO, 100% Δ7-dafachronic acid; activation, % at 6.8 µM; 370,000 tested, 1.4% active; AID 652067, 2013;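 active = activation above the mean of all tested compounds plus 3 SD, cut at about 5.5% in these data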;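 also: 100% = response to 3 µM Δ7-dafachronic acid high control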
hgDAF12 agonist: H. glycines DAF-12 receptor agonists, primary screen, cell-based, luminescence, HEK293, GAL4 fusion, UAS-luciferase | Nuclear hormone receptor DAF-12 (Heterodera glycines), GAL4 fusion | HEK293 GAL4-hgDAF12 UAS-luciferase reporter, agonist luminescence; normalized to butyrate control | activation, % at 6.8 µM | 370,000 tested, 1.8% active | AID 687014, 2013;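 active = activation above a cutoff set at the mean of all screened compounds plus 3 SD, cut at about 10% in these data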;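 also: 0% = DMSO wells and 100% = sodium butyrate wells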
Starred values were filed as active, the others as inactive; / = no result given. Compounds with a hit are over-represented: about 4.1% of the library has one in this group of screens.

SMILES	ssDAF12 agonist	DAX1 inh-1	DAX1 inh-2	hcDAF-12 act	hgDAF12 agonist
COc1ccc(N=C2C(=Nc3ccc(OC)cc3)N(c3ccc(OC)cc3)C(=S)N2c2ccccc2)cc1	0.5	2.4	1.8	4.1	9.1
CN(C)S(=O)(=O)N1CCc2ccccc2C1	-0.4	4.3*	-0.7	-1.1	3.0
Cc1nc(N2CCOCC2)nc(N2CCCCC2C)c1[N+](=O)[O-] (stereo not drawn)	-0.8	5.5*	-0.4	-0.2	-1.6
O=C(Nc1nccs1)c1ccc(CSc2ccccc2)o1	0.4	0.3	6.2*	1.6	9.5
CCCn1nnc(NC(=O)c2ccc3ccccc3c2)n1	-0.8	3.2	1.5	1.7	10.8*
Cc1cccc(C)c1NC(=O)C(c1ccc(C#N)cc1)n1c(=O)c(-c2ccco2)nc2ccccc21 (stereo not drawn)	-0.8	/	1.4	-1.2	1.3
O=C(OC12CCCN(C1)/C(=C/c1ccncc1)C2)c1ccco1 (stereo not drawn)	-1.0	/	-1.1	-4.3	-2.8
COCCN=C1Sc2ccccc2[C@@H]2C[C@H]3[C@H](CON3C)CN12	-0.7	/	0.5	0.0	-2.8
O=C(NCCCN1CCOCC1)c1ccc2nc(Cc3ccccc3F)oc2c1	-0.7	-0.1	4.2*	-0.8	1.3
Cc1cccc(NC(=O)COc2ccc(Br)cc2)n1	-0.3	1.0	0.6	2.2	5.5
C=CCN1C(=O)[C@@H](CC(=O)NCCC(C)C)[C@]2(C(=O)OC)CCCCC=C12	-1.2	/	0.1	-1.3	-3.8
CN1C(=O)C(CC(=O)Nc2ccc(F)cc2)N(Cc2cccs2)C1=S (stereo not drawn)	9.6*	0.8	0.9	3.0	3.1
CC(C)(C)c1nnc(NC(=S)Nc2ccccc2)s1	0.5	-0.2	3.4	1.2	10.8*
Cc1ccc(C)c(NC(=S)N(C)CCO)c1	-1.3	4.8*	-0.4	-1.0	-1.6
Cc1ccc(C(=O)Nc2cccc(-c3ccc(N4CCOCC4)nn3)c2)cc1	-0.2	0.6	4.5*	1.9	4.7
CC1(C(=O)NCC2CC2)CCN1C(=O)C/C=C/c1ccccc1 (stereo not drawn)	-0.8	/	0.2	-2.9	1.1
O=C1C2CCCN2C(c2ccc(F)c(F)c2)N1c1cccc(Cl)c1 (stereo not drawn)	-0.9	4.4*	-0.8	-1.4	0.4
COc1ccccc1C(=O)NCCC(=O)NC1CCCCC1C (stereo not drawn)	-1.0	0.4	1.2	-0.2	-0.5
Oc1ccc(/C=C/c2ccc3cccc(O)c3n2)cc1Br	-0.7	1.3	1.4	2.5	10.5*
O=c1c([N+](=O)[O-])c(Cl)c2ccccc2n1Cc1ccccc1	-0.9	/	/	-2.2	-1.9
COc1ccc2sc(NC(C)=O)nc2c1	-0.4	2.3	3.3	1.9	11.3*
COC(=O)[C@]12C[C@H](CC(=O)N3CCOCC3)C(=O)N(Cc3ccc(Cl)cc3Cl)C1=C[C@H](C(C)(C)C)O[C@@H]2C	-1.3	/	-0.5	-0.2	1.5
CCC(C)NC(=O)Cn1cnc2sc(C)c(S(=O)(=O)N3CCCCC3)c2c1=O (stereo not drawn)	-1.0	0.2	0.2	1.2	1.9
NS(=O)(=O)c1cccc(NC(=O)c2cc3ccccc3o2)c1	-1.1	1.3	3.1	-0.8	5.3
O=C(c1cc(COc2ccc(F)cc2F)on1)N1CCN(C(=O)c2ccco2)CC1	-1.1	0.0	-1.7	-2.2	-0.2
SMILES	ssDAF12 agonist	DAX1 inh-1	DAX1 inh-2	hcDAF-12 act	hgDAF12 agonist
COc1ccc(-c2cc(C(F)F)n3ncc(C(=O)N4CCc5ccccc54)c3n2)cc1	-1.4	-1.0	-0.1	-0.5	-2.2
CCCCc1cc(=O)oc2cc(OCC(=O)Nc3ccccn3)ccc12	-0.3	1.6	4.3*	4.5	7.7
O=C(NNC1CC(=O)N(c2ccc(Cl)cc2)C1=O)c1ccccn1 (stereo not drawn)	0.9*	-1.1	1.3	2.9	10.0
O=S1(=O)CCC(N(N=Cc2ccco2)c2ccccc2)C1 (stereo not drawn)	-2.0	/	0.3	0.1	-0.5
COc1ccc(C#CCN(Cc2ccc(OC)cc2OC)C(N)=NC(=O)CCc2ccccc2)cc1	-1.5	/	-1.6	-2.0	0.8
O=C(CSc1nnc(-c2ccc(O)cc2)o1)Nc1ccc2c(c1)OCCO2	-0.6	0.3	3.6*	1.7	7.7
CCOc1cc(/C=N/N=C2/NC(=O)C(CC(=O)O)S2)ccc1OCc1ccc(Cl)cc1Cl (stereo not drawn)	/	-0.3	/	/	/
CSc1nnc(SCC2=NNC(=O)SC2)s1	0.9*	0.4	-0.3	-0.8	1.1
O=C(NCCc1ccccc1)C1CCC(CNS(=O)(=O)c2cccs2)CC1 (stereo not drawn)	-1.5	0.5	0.0	-0.7	-1.3
Cc1cc(C)cc([C@H]2C[C@]34CN(C(=O)OC(C)(C)C)S(=O)(=O)[C@H]3C[C@H]2O4)c1	-0.9	/	-0.2	-0.9	0.0
COc1ccccc1C(=O)COC(=O)Cc1n[nH]c(=O)c2ccccc12	-0.2	1.4	0.8	1.6	2.2
Cc1ccc2oc(-c3cccc(NC(=O)/C=C/c4cccc([N+](=O)[O-])c4)c3C)nc2c1	-0.1	0.3	1.2	6.2*	8.8
Cc1nnc(SCc2cnc(-c3ccc(C(C)C)cc3)s2)n1C	1.5*	-2.8	2.3	6.0*	12.3*
COC(=O)[C@@]12CCCCC3=C1N(CCC3)C(=O)[C@H]2CC(=O)NCC1CCCCC1	-1.4	/	-0.7	0.8	7.8
CC1(C)CC(=O)C(C=Nc2ccccc2C(=O)O)=C(O)C1	-1.8	-0.4	0.1	2.6	3.0
CCOc1ccc(CCNC(=O)COC(=O)Cc2c[nH]c3ccccc23)cc1OCC	1.3*	0.3	-3.9	4.4	4.6
CCCCC(=O)Nc1cc2nn(-c3ccc(OC)cc3)nc2cc1C	-1.4	-0.6	0.6	1.1	4.8
Oc1csc(Cc2nc(-c3ccc4ccccc4c3)cs2)n1	1.1*	2.5	2.7	6.3*	5.9
Cc1ccc2nc(-c3ccncc3)c(NC3CCCC3)n2c1	-0.8	5.0*	-1.0	-1.3	0.6
C=CCN1C(=O)[C@@H](CC(=O)NCc2cccs2)[C@]2(C(=O)OC)CCCCC=C12	-1.2	/	-0.6	-0.4	0.9
CCOC(=O)c1c(O)c(Cl)c(C)[nH]c1=O	-0.3	1.0	0.2	-0.6	11.8*
N/C(=N\N=C\c1ccc([N+](=O)[O-])cc1)c1nonc1N	-1.1	0.5	1.0	1.6	10.7*
CCCCNC(=O)C1CCN(Cc2ccc(OCc3ccccc3)cc2)CC1	-0.1	0.2	-0.2	-0.5	10.7*
Cc1ccc(NC(=O)c2cnn(-c3ccccc3)c2C)cc1	1.1*	2.3	2.0	4.4	10.7*

From PubChem BioAssay
